A word on the AC50: it is the midpoint of the concentration-response curve, whichever way the signal moves.

Calls of active or inactive are those of the source. How the source made its calls: active means hit-call score of the fitted dose curve at least 0.9, where 1 is the maximum; inactive means score below 0.9.

The nature of the test: ATG_VDRE_CIS: Attagene CIS-FACTORIAL HepG2 Assay for human Vitamin D Receptor Element (VDRE) (AID 2282968). To be noted: HepG2 VDRE cis-reporter transcription, actives raise or lower the signal. As for the experimental part: ATG_CIS is a cell-based, multiplexed-readout assay that uses HepG2, a human liver cell line, with measurements taken at 24 hours after chemical dosing in a 24-well plate.ATG_VDRE_CIS is one of 52 assay component(s) measured or calculated from the ATG_CIS assay. It is designed to make measurements of mRNA induction, a form of inducible reporter, as detected with fluorescence intensity signals by Reverse transcription polymerase chain reaction (RT-PCR) and Capillary electrophoresis technology.Data from the assay component ATG_VDRE_CIS was analyzed into 1 assay endpoint. This assay endpoint, ATG_VDRE_CIS, was analyzed with bidirectional fitting relative to DMSO as the negative control and baseline of activity. Using a type of inducible reporter, measures of mRNA for gain or loss-of-signal activity can be used to understand the reporter gene at the transcription factor-level as they relate to the gene VDR. Furthermore, this assay endpoint can be referred to as a primary readout, because this assay has produced multiple assay endpoints where this one serves a reporter gene function. To generalize the intended target to other relatable targets, this assay endpoint is annotated to the nuclear receptor intended target family, where the subfamily is non-steroidal.
Human liver HepG2 cells are transiently transfected with multiple reporter transcription units (MRTUs) in 6-well plates using FuGene 6 reagent (Roche; 3 ml FuGene/1 mg DNA). The MRTU constructs are regulated by a cis-regulating element (promoter). […] A major difference between the CIS and TRANS system is that in CIS activities of endogenous TFs are measured, whereas the TRANS assay evaluates changes in activities of exogenous, chimeric NR-Gal4 proteins. […] At the end of 24 hour incubation, total RNA was isolated using TriZol reagent (Invitrogen). The isolated RNA is then reverse-transcribed using oligo(dT) primer and Mo-MLV reverse transcriptase (Invitrogen) with DNAse I (Ambion) treatment for 30 min. The one-tenth of the produced cDNA was amplified by PCR using Taq DNA polymerase (Invitrogen) and two reporter sequence-specific primers. The PCR products were fluorescently labeled by primer extension with 6-arboxyfluorescein (6-FAM) 5'-labeled reporter sequence-specific primer (2 min at 95 C, 20 s at 68 C and 10 min at 72 C) and these products were digested with 5U of HpaI (New England Biolabs) for 2h at 37 C. The fragments were purified using Qiaquick PCR columns (Qiagen), analyzed on an ABI 3130xL genetic analyzer (Applied Biosystems) with peak positions identified by using a set of X-rhodamine (ROX)-labeled MapMarker1000 molecular weight standards (BioVentures). The raw capillary electrophoresis data was processed using Attagraph software (Attagene).
For `C/C=C(\C)C(=O)OCc1ccccc1`, the molecule was called inactive.
On the same count and under the same terms, under `CCCC1CCC(=O)O1` (stereo not given) stands “inactive”; under `COC(=O)Cc1cccc2ccccc12`, “inactive”.
Take `O=C(O)COCCN1CCN(C(c2ccccc2)c2ccc(Cl)cc2)CC1` (stereo not given): the call was inactive.
As for `C=CC(=O)OCC(O)COc1ccccc1` (stereo not given), the AC50 was 26.2 µM (active).
With `NCCCN1CCOCC1`, the outcome was inactive.
For the molecule `CC1CCC(C(C)(C)O)CC1` (stereo not given), the outcome was inactive.
Take `S=C(S)NCCNC(=S)S`: the molecule was classed as inactive.
Regarding `CCN(CC)c1ccc(C(=C2C=CC(=[N+](CC)CC)C=C2)c2ccc(S(=O)(=O)O)cc2S(=O)(=O)[O-])cc1`, the result was inactive.
With `CCCCCCCCCCC(CO)CCCCCCCC` (stereo not given), the molecule was classed as inactive.
The same measure, in the same setting: the same measure for `NCCCCCCN`: “inactive”.
With `CC(=O)c1c(C)cc(C(C)(C)C)cc1C`, the molecule was classed as inactive.
For the molecule `O=c1oc(=O)c2cc3c(=O)oc(=O)c3cc12`, the molecule was called inactive.
On the same count and under the same terms, the same measure for `COc1ccc(Cl)cc1C`: “inactive”.
As to `CC(C)(N)CO`, the outcome was inactive.
Take `CC1CCC(C(C)CS)CC1S` (stereo not given): the result was inactive.
For `Nc1ccc(F)c([N+](=O)[O-])c1`, the result was inactive.
With `CCCCC/C=C/C=C/C=O`, the molecule was classed as inactive.
With `Cc1cccc(C)c1C`, the call was inactive.
Take `CC1(C)CCC(C)(C)c2cc(C(=O)Nc3ccc(C(=O)O)cc3)ccc21`: the AC50 is 27.8 µM (active).
On to `CCCCNC(=O)NS(=O)(=O)c1ccc(C)cc1`, for which the molecule was called inactive.
As for `CCCCCCCCCCCCCCCC(=O)O`, the molecule was classed as inactive.
As to `CC[C@]12CCCN3CCc4c(n(c5ccccc45)[C@@](O)(C(=O)OC)C1)[C@@H]32`, the result was inactive.
Turning to `CC1(CO)CN(c2ccccc2)NC1=O` (stereo not given), the call was inactive.
For `Nc1cc(Cl)c(O)c(Cl)c1`, the AC50 is 70.7 µM (active).
In the case of `CC(=O)[C@H]1CC[C@H]2[C@@H]3CC=C4C[C@@H](O)CC[C@]4(C)[C@H]3CC[C@]12C`, the AC50 was 22.6 µM (active).
As for `Cc1ccccc1C=O`, the outcome was inactive.
Turning to `NC(=O)c1ccccc1Cl`, the AC50 is 63.3 µM (active).
Turning to `[Ca+2]`, the molecule was called inactive.
For the molecule `CCCCNC(=O)NS(=O)(=O)c1ccc(N)cc1`, the result was inactive.
Turning to `COc1cccc(OC)c1`, the outcome was inactive.
On the same count and under the same terms, under `COC(C(=O)O)c1ccccc1` (stereo not given) stands “inactive”.
With `CC(C)(COC(=O)c1ccccc1)COC(=O)c1ccccc1`, the AC50 is 45.8 µM (active).
In the case of `C=C(C)C(=O)OCCOC(=O)CC(C)=O`, the call was inactive.
Turning to `COc1cc2ncnc(Nc3cccc(Cl)c3)c2cc1OC`, the AC50 is 12.7 µM (active).
In the case of `CC(C)=CCO`, the result was inactive.
On the same count and under the same terms, the same measure for `CC(C)=CCC/C(C)=C/COC=O`: “inactive”; for `O=C(O)CCCCCCCC(=O)O`: “inactive”.
As for `CC(=O)/C=C/C1=C(C)CCCC1(C)C`, the concentration at half-maximal activity (AC50) was 3.58 µM (active).
On to `CCCc1ccccc1O`, for which the molecule was classed as inactive.

The record behind these values is PubChem BioAssay (EPA / NIEHS).
